TRHR ag – TRH receptor (human) agonism | TRHR cells, calcium flux fluo-8, FDSS agonist mode | activation, % at 2 µM | 360,000 tested, 0.18% active | AID 493084
Target sequence (P34981 whole entry, looked up): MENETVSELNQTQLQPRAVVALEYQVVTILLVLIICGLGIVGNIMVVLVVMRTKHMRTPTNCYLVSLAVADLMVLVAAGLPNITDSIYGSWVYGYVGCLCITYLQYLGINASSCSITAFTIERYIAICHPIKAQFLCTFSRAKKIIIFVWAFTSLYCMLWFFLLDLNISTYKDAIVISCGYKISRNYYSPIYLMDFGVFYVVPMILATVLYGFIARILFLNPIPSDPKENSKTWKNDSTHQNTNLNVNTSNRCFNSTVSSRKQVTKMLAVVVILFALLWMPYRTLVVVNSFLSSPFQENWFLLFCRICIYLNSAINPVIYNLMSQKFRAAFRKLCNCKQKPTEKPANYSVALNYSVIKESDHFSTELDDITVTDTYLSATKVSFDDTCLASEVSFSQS
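Steps: seed TRHR cells overnight; add fluo-8 no-wash Ca dye, RT 30 min–1.5 h; record 10 s baseline; pin-transfer compounds; monitor fluorescence 1 cycle/s for the agonist window. Calcium increases flag candidate agonists.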
D1 antag – antagonists of human D1 dopamine receptor; P21728; activity change, negative = inhibition, % at 10 µM; AID 504652; HEK293 TREx D1 cells, calcium flux, dopamine EC80; hits give low values; 360,000 tested, 3.2% active; in the data active means activity change below about -30%
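Compound effects on dopamine-evoked calcium signalling were measured in tetracycline-induced HEK293 Trex D1 cells. Dopamine at EC80 followed a 180 s compound pre-read, and fluorescence was tracked kinetically for 180 s more.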
TRHR PAM – allosteric enhancers of human TRH receptor | 360,000 tested, 0.66% active | enhancement, % at 2 µM | AID 493056 | P34981 | TRHR cells, fluo-8 calcium fluorescence, EC20 TRH enhancement; in the data active means enhancement above about 30%
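Enhancer read-out: after compound pinning and an initial kinetic agonist-mode read, an EC20 of TRH (10 nM final) was injected and fluo-8 calcium signal (Ex 480/Em 530) followed at 1 s/cycle for 100 cycles in TRHR-expressing cells.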
D1 ag – agonists of human D1 dopamine receptor; 360,000 tested, 1% active; activation, % at 2 µM; P21728; HEK293 T-REx D1 cells, calcium flux, agonist mode; AID 504660
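Tetracycline-induced HEK293 TREx D1 cells, force-coupled to calcium signalling, were dye-loaded with a no-wash calcium kit. Compound was pin-added after a 10 s baseline. Fluorescence was read kinetically at 1 cycle/s for 180 s, with calcium rises flagged as agonism.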
D1 PAM – human D1 dopamine receptor positive modulation. P21728. HEK293 TREx D1 cells, calcium flux, dopamine EC20 potentiation. potentiation, % at 10 µM. 360,000 tested, 0.036% active. AID 504651; in the data active means potentiation above about 30%
Epigenetic reg – epigenetic control regulation, reporter derepression. murine LDR cells, GFP reporter derepression, 30 h. Potency, µM (highest dose often 53.9 µM), usual class: activators. 280,000 tested, 0.2% active. AID 1865; active means well fitted activation curve with a large enough effect; inconclusive means small, poorly fitted or top-dose-only effect; further: nearly all actives have a fitted effect of over 60% in size
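In this reporter-derepression format, murine cells bearing a silenced integrated CMV-GFP locus incubate with test compound (30 h, 37 C), then are washed and imaged; fluorescent objects of 20–120 um count as induced cells.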
Large screens that a line does not name were inactive. Most compounds without a hit are left out; they make up all but 4.6% or so of the library. Unless noted, no stated cut-off is given here; in the data, active means activation above about 30%; inactive means the rest.

Cc1noc(C)c1CSCC(=O)N1CCN(c2ccc(F)cc2)CC1	D1 antag -32
COc1ccccc1NC(=O)C(C)OC(=O)CSCC(=O)Nc1cc(C)on1 (centres undefined)	none (no result: Epigenetic reg)
O=C1NC(=O)/C(=C/c2ccc(-c3cc(C(=O)O)ccc3Cl)o2)S1	D1 antag -45 (no result: Epigenetic reg)
Cc1ccc(NC(=O)CC(NC(=O)c2ccccc2Cl)c2ccccc2)nc1 (centres undefined)	D1 antag -30.1 (no result: D1 PAM, Epigenetic reg)
CCCN1CCc2c(sc(NC(=O)c3ccc(S(=O)(=O)N(C)c4ccccc4)cc3)c2C(=O)NC)C1	D1 ag 63.2 (no result: Epigenetic reg)
O=C(c1cccs1)N1CCCc2cc(NS(=O)(=O)c3ccc(Br)cc3)ccc21	D1 antag -39.9
Cc1ccc(C)c(OCC(O)CN2CCC(Cc3ccccc3)CC2)c1 (centres undefined)	D1 antag -78.4, D1 ag 47.4 (no result: Epigenetic reg)
COc1cccc(C(=O)Nc2ccc(Oc3cccc(C(F)(F)F)c3)nc2)c1	D1 antag -42.4, D1 ag 41.6
CNC(=S)SCCOc1ccccc1	none
O=C(NCCc1ccc(Cl)cc1)Nc1ccc(Cl)cc1	D1 antag -34
CCC1(c2ccc(F)cc2)NC(=O)N(CC(=O)N2c3ccccc3CC2C)C1=O (centres undefined)	D1 ag 84.7 (no result: Epigenetic reg)
Fc1ccccc1Nc1c2c(nc3ccccc13)CCC2	D1 antag -33.5
C[C@]12C[C@@](C)(C=C1/C=C/c1ccccc1)C(=O)C[C@H]2c1ccccc1	none (no result: TRHR ag, D1 antag, TRHR PAM, D1 ag, D1 PAM)
CCn1c(=O)c(C(=O)NNC(=O)c2ccccc2)c(O)c2ccccc21	none (no result: Epigenetic reg)
FC(F)(F)c1cccc(Cn2nnnc2-c2ccc(Cl)cc2)c1	D1 antag -39
COc1ccccc1N1CCN(C(CNC(=O)C(=O)NCc2ccc(F)cc2)c2cccnc2)CC1 (centres undefined)	D1 ag 33
Cc1cc(C)nc(NC(=O)/C=C/c2ccccc2Cl)c1	D1 antag -70
COc1ccc(OC)c(C(O)c2coc3ccc(O)c(CN4CCOCC4)c23)c1 (centres undefined)	D1 antag -30
Cc1cc(Cl)ccc1Oc1ncc(-c2ccc(Cl)cc2)cn1	D1 antag -65.7
O=C(COC(=O)COc1ccc2ccccc2c1)NCC(F)(F)F	D1 antag -32
O=C(c1ccccc1)N1CCC(c2nc3ccccc3o2)CC1	none
COc1ccccc1CNC(=O)c1cc(S(=O)(=O)N2CCCC(C)C2)cn1C (centres undefined)	TRHR PAM 38
CCN(CC)CCNC(=O)c1ccc(NC(=O)Cc2ccccc2F)cc1	none
Cl/C(=C\n1cncn1)c1ccc(Cl)cc1Cl	none (no result: TRHR ag, D1 antag, TRHR PAM, D1 ag, D1 PAM)
COc1ccc(-c2cc(C(=O)Nc3cccc(O)c3)on2)cc1OC	none
O=C(COC(=O)C1CCCCC1)Nc1ccc(N2CCCCC2)cc1	D1 antag -30
COc1ccc(NS(=O)(=O)c2ccc(-n3cccn3)cc2)cc1OC	D1 antag -33
Cc1ccc(NC(=O)C(Cc2ccccc2)N2Cc3ccccc3C2=O)cc1Cl (centres undefined)	none
O=C(c1ccc2c(c1)N(Cc1ccccc1)C(=O)c1ccccc1S2(=O)=O)N1CCN(Cc2ccccc2)CC1	none
CCOC(=O)c1cnc2ccc(OC)cc2c1Nc1ccc(OCc2ccccc2Cl)cc1	none
CCOc1ccc(S(=O)(=O)Nc2ccc3c(c2)N(C(C)=O)CCC3)cc1	D1 antag -32
O=c1oc2ccc3ccccc3c2cc1-c1nnc(Nc2ccc(Cl)cc2Cl)s1	none
CN(CC(=O)Nc1ccc(Cl)cc1)C(=O)c1cccc(S(=O)(=O)NCc2ccccc2)c1	none (no result: Epigenetic reg)
COc1ccc(Br)cc1CNC(=O)C1CCN(c2nnc(-n3cccc3CNc3ccc(C)cc3)s2)CC1	none
CC12CCC3c4ccc(OCc5ccccc5)cc4CCC3C1CC(O)C2O (centres undefined)	none (no result: TRHR ag, D1 antag, TRHR PAM, D1 ag, D1 PAM)
O=C(Nc1ccc(C(=O)OCc2cc(=O)n3nc(C4CC4)sc3n2)cc1)c1cccc(F)c1	none
COc1ccc(NS(=O)(=O)c2cc(N/C(=N\S(=O)(=O)c3ccccc3)c3ccc(F)cc3)ccc2Cl)cc1	D1 antag -38.4
COC(=O)C1=CNC=C(C(=O)OC)C1c1ccc(C(=O)OC)cc1	D1 ag 38.4
CNc1nc(-c2ccc3c(c2)CCN3C(=O)CC(C)(C)C)c(C)s1	D1 antag -34.8
CCOc1ccc(NC(=O)CSc2nc(-c3ccc(F)cc3)cc(C(F)(F)F)c2C#N)cc1	none
COc1ccccc1NC(=O)c1ccc(NC(=O)COC(=O)C(C)C)cc1	TRHR PAM 33.5
CCSc1nc2n(n1)C(c1ccc(C(=O)O)cc1)C(C(=O)Nc1ccccc1C)=C(C)N2 (centres undefined)	none
Cc1ccc(S(=O)(=O)Nc2c(C)n(C)n(-c3ccccc3)c2=O)cc1C(=O)NCc1ccccn1	D1 antag -34
CCOc1ccc(-c2nnc(SCC(=O)NCc3ccc(Cl)cc3)o2)cc1	none
O=C1CCNc2ccc(-c3ccccc3)cc21	D1 ag 68
O=c1cc(N2CCOCC2)oc2c(-c3ccccc3)cccc12	none (no result: TRHR ag, D1 antag, TRHR PAM, D1 ag, D1 PAM)
COc1cc(OC)cc(C(=O)N[C@H](C(=O)Nc2ccc3c(c2)OCO3)C(C)C)c1	D1 antag -33.4
O=C(Nc1cccc(OCc2cc(=O)n3ccccc3n2)c1)Nc1cccc(C(F)(F)F)c1	Epigenetic reg inconclusive
COc1ccc(-c2noc(CSc3nnc(-c4ccc(Cl)cc4)n3C)n2)cc1OC	D1 antag -31.0
COCCN1C(=O)c2[nH]nc(-c3ccccc3O)c2C1c1ccc(Cl)c(Cl)c1 (centres undefined)	none
Cc1ccc(-n2ncc3c(NCCCn4ccnc4)ncnc32)cc1C	D1 antag -59.9
CCOc1ccc(C2C(C#N)=C(N)SC(N)=C2C#N)cc1OC	D1 ag 40
Cc1ccc(S(=O)(=O)N2CCN(C(=O)COC(=O)CCOc3cc(C)ccc3C)CC2)cc1	none (no result: Epigenetic reg)
Cc1cccc(OCC(=O)Nc2nnc(S(=O)(=O)N3CCc4ccccc43)s2)c1	Epigenetic reg inconclusive
CC(C)(C)NC(=O)c1cc(-c2ccc3c(c2)OCO3)nc2ccccc12	none (no result: Epigenetic reg)
CN(C)S(=O)(=O)N(CC(=O)NCCSCc1ccccc1Cl)c1ccccc1	none
COc1ccc(CNC(=O)[C@@H](NC(=O)C2CCN(S(=O)(=O)c3ccc(C)cc3)CC2)C(C)C)cc1OC	D1 antag -33 (no result: Epigenetic reg)
COc1cc(S(=O)(=O)N(Cc2cccnc2)Cc2ccco2)ccc1-n1cnnn1	none
Cc1cc(C)cc(NC(=S)N(CCN(C)C)Cc2cccs2)c1	none
COc1ccc(C2=NS(=O)(=O)N(C)C(C(=O)Nc3ccc(OC)c(OC)c3)=C2)cc1	D1 antag -34.1 (no result: Epigenetic reg)
CCc1ccc(C2C(C#N)=C(N)SC(N)=C2C#N)cc1	D1 ag 30
O=C(CN1C(=O)C(=O)c2ccccc21)c1ccccc1	none (no result: Epigenetic reg)
CCCCN1C(=O)C2(NNc3ccccc3O2)c2ccccc21 (centres undefined)	D1 ag 74, Epigenetic reg inconclusive (no result: D1 antag)
